Assay results from PubChem BioAssay AID588856 (National Center for Advancing Translational Sciences (NCATS), 2011).
Among all 410,000 compounds or so, about 3,100 (0.76%) were called active. Calls come from the whole dose curve; as a rule, active = well fitted cell-killing curve with a large enough effect; inactive = no such curve, though single readings can be large or run the other way. What follows is part of a selection rich in actives, with near analogues and random picks from the rest. Entries that show only a call come without a potency.

test: qHTS for Inhibitors of TGF-b: Cytotox Counterscreen; conditions: HepG2 CAGA-GFP viability, ATP luminescence, 18 h; series mostly up to 46.1 µM
How it was run: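 HepG2 CAGA-GFP cells (1000/well, DMEM with 1% FBS) received compound, then TGF-beta at 500 pg/mL final, and were incubated 18 hours at 37 degrees C. Viability was read by CellTiter-Glo luminescence. Media-only wells were set as complete cell-killing and DMSO as no toxicity.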
Potency is the fitted concentration of half-maximal effect.

| SMILES | Potency |
| --- | --- |
| O=C(NC(c1ccc(-c2ccccc2)cc1)c1cnccn1)C1CCN(CCOc2ccc(Cl)cc2Cl)CC1 (centres undefined) | inactive |
| O=C(CCOc1ccccc1)N(Cc1cccnc1)c1nc2ccc(Cl)cc2s1 | inactive |
| CCCCOc1ccc(Cn2c(=O)oc3ccc(C)cc32)cc1OC | inactive |
| Cc1ccc(N2C(=O)C3N=NN(CC(=O)N4N=C(c5cccc6ccccc56)CC4c4ccccc4)C3C2=O)cc1 (centres undefined) | inactive |
| COC(=O)CC1Oc2ccccc2-n2cc(-c3ccccc3)nc21 (centres undefined) | inactive |
| O=S1(=O)CCC(NC(=S)SCc2ccccc2Br)C1 (centres undefined) | inactive |
| Cc1cc(N2CCN(c3cccc(C(F)(F)F)c3)CC2)n2nc(-c3ccccc3)nc2n1 | inactive |
| O=C1COc2ccc(-c3csc(-c4ccc(Cl)cc4)n3)cc2N1 | inactive |
| CN1C(=O)c2[nH]nc(-c3ccc(F)cc3)c2C1c1ccccn1 (centres undefined) | inactive |
| COc1ccc(CNC(=O)c2cc3c(-c4ccccc4F)nn(C)c3s2)c(OC)c1 | inactive |
| COC(=O)c1ccc(-c2noc(CN(Cc3ccccn3)CC3CCCO3)n2)cc1 (centres undefined) | inactive |
| CCn1c2ccccc2c2cc(NC(=O)COc3ccc(C)cc3C)ccc21 | inactive |
| CC(C)Cn1c(C2CC(=O)N(c3ccccc3Cl)C2)nc2ccccc21 (centres undefined) | inactive |
| CC(C)c1ccc2oc(-c3cc(NC(=O)c4cccs4)ccc3Cl)nc2c1 | inactive |
| CCn1c(SCC(=O)N/N=C/C=C/c2ccccc2[N+](=O)[O-])nnc1-c1ccccc1 | inactive |
| CCC(C)Nc1oc(-c2ccc(COc3ccc(Cl)cc3)o2)nc1C#N (centres undefined) | inactive |
| COc1ccc(-n2nnc(-c3nsc(NC(=O)c4ccc(C)c(C)c4)n3)c2C)cc1Cl | inactive |
| COC(=O)c1scc(-c2ccccc2)c1S(=O)(=O)Nc1ccccc1 | inactive |
| CN(C(=N)N)c1ccc(/C=C2\C=Cc3ccccc32)cc1 | inactive |
| Clc1cccc[n+]1CCCC[n+]1ccccc1Cl | inactive |
| CCOC(=O)c1c(C)[nH]c(C)c1S(=O)(=O)N(C)CC(=O)N1CCN(c2ccccc2)CC1 | inactive |
| O=C(CC1Nc2ccccc2NC1=O)Nc1ccccc1 (centres undefined) | 12.6 µM (active) |
| CC(C)=CCCC1(C)C=Cc2c(ccc3c2[nH]c2cc(O)c(C)cc23)O1 (centres undefined) | 15.8 µM (active) |
| OC(CN=c1sc2ccccc2n1CC(O)COc1ccccc1)COc1ccccc1 (centres undefined) | 14.1 µM (active) |
| CCOCCCNC(=O)c1c(NC(=O)c2nc(SC)ncc2Cl)sc2c1CCCC2 | inactive |

| SMILES | Potency |
| --- | --- |
| COC(=O)c1cc(S(=O)(=O)N2CCN(c3cc(Cl)ccc3C)CC2)c[nH]1 | inactive |
| COc1cc2nc(NCC(C)c3ccccc3)n3nc(-c4ccccc4)nc3c2cc1OC (centres undefined) | inactive |
| CCCOc1cccc(C(=O)Nc2cccc(NC(=O)c3ccc(C(C)(C)C)cc3)c2)c1 | inactive |
| Cc1ccccc1CNC(=O)C1CCCN(S(=O)(=O)N(C)c2ccc(F)cc2)C1 (centres undefined) | inactive |
| CCCn1c(NCc2ccc(N(CC)CC)cc2)nc2ccccc21 | inactive |
| Nc1ccc(/C=C/c2ccnc3ccccc23)c([N+](=O)[O-])c1 | inactive |
| CCCn1c(SCC(=O)Nc2c(C)cccc2C)nnc1C(C)C | inactive |
| CCc1ccc(CNC(=O)c2cc3cc4ccc(OC)cc4nc3o2)cc1 | inactive |
| CC(NC(=O)CCc1cn(Cc2ccccc2Cl)c2ccccc12)c1ccccc1 (centres undefined) | inactive |
| Cc1cccc(N2CCN(C(=O)c3cc4c(=O)oc5ccccc5c4s3)CC2C)c1 (centres undefined) | inactive |
| Cc1cccc(-n2ncc(C(=O)N3CCN(c4ccc(Cl)cc4)CC3)c2C2CCN(C(=O)OC(C)(C)C)CC2)c1 | inactive |
| CCCCOc1ccc(CN2C(=O)C(=O)c3cc(Br)cc(C)c32)cc1OC | 15.8 µM (active) |
| CCCS(=O)(=O)Nc1cccc(-c2cn3ccsc3n2)c1 | inactive |
| CCCC(=O)Nc1cc2nn(-c3ccccc3)nc2cc1C | inactive |
| COc1cc(CN(C(=O)c2ccccc2Br)c2ccccn2)cc(OC)c1OC | inactive |
| COc1ccc(N2CCN(c3nc(-c4ccccc4F)nc4ccccc34)CC2)cc1 | inactive |
| Cc1ccc(CN2CCC(CNC(=O)c3cnn(-c4ccccc4Cl)c3C3CCN(C(=O)OC(C)(C)C)CC3)CC2)cc1 | 17.8 µM (active) |
| c1ccc2cc3c(NCCN4CCOCC4)ccnc3cc2c1 | 3.55 µM (active) |
| COc1ccc(C(=O)Nc2cccc(C(=O)OCc3cc(=O)n4c5c(sc4n3)CCCC5)c2)cc1 | inactive |
| CSc1ncc(Cl)c(C(=O)Nc2ccc(S(=O)(=O)N3CCCC(C)C3)cc2)n1 (centres undefined) | inactive |
| COc1ccc(-c2nnc(SC(=O)N3c4ccccc4Sc4ccccc43)o2)cc1 | 11.2 µM (active) |
| Cc1oc2ccc(O)c(CN3CCCCC3)c2c1C(=O)Nc1cccc(C(F)(F)F)c1 | inactive |
| CCCN1CCC(=O)N(C(CSc2ccc(OC)cc2)Cc2ccccc2)CC1 (centres undefined) | inactive |
| Cc1nnc2n1N=C(c1ccc3c(c1)NC(=O)CO3)CS2 | inactive |
| Cc1ccc(CCNC(=O)c2ccc(CS(=O)(=O)Cc3cccc(C)c3)o2)cc1 | inactive |

| SMILES | Potency |
| --- | --- |
| Cc1cccc(N(Cc2ccccc2)C(=O)c2ccccc2F)c1 | inactive |
| O=c1[nH]c2cc(Br)ccc2n2cccc12 | inactive |
| COc1ccc(C(=O)Nc2ccc3nc(N4CCCCC4)cc(C)c3c2)cc1OC | inactive |
| OC(CBr)C[n+]1cccc2cc(Br)ccc21 (centres undefined) | inactive |
| O=C(NC1=CC(=O)c2ccccc2C1=O)c1ccccc1 | 15.8 µM (active) |
| O=C1C[C@@H](c2ccc3ccccc3c2)N1S(=O)(=O)c1ccccc1[N+](=O)[O-] | inactive |
| CCc1cccc(NC(=O)c2cc(-c3ccccc3)n[nH]2)c1 | inactive |
| Cc1cccc(-n2ncc(Cl)c(Cl)c2=O)c1 | 11.2 µM (active) |
| CN(C)c1ccc(/C=C2\C=Cc3ccccc32)cc1Br | inactive |
| CC(=O)Nc1cccc(NC(=O)CSc2nccn2Cc2ccc3c(c2)OCO3)c1 | inactive |
| Cn1c(SCC(=O)Nc2cccc(NC(=O)c3cccs3)c2)nnc1-c1ccncc1 | inactive |
| O=C(Nc1ccc2c(c1)OCCO2)C(C1CC1)N1CCC(Cc2ccccc2)CC1 (centres undefined) | 15.8 µM (active) |
| CCOC(=O)c1cnc2nc(SCc3ccccc3Cl)[nH]n2c1=O | 2.82 µM (active) |
| Cc1ccc(OCC(=O)OCc2cc(=O)n3nc(C4CC4)sc3n2)cc1 | inactive |
| O=C(Nc1ccc2c(c1)OCO2)c1cc(-c2cccc(Cl)c2)on1 | inactive |
| Cc1ccc(C)c(Cn2c(=O)n(CCC(=O)NCc3ccc4c(c3)OCO4)c(=O)c3sccc32)c1 | inactive |
| O=C(c1cccc(Br)c1)N1CCN(Cc2cc(=O)n3nc(-c4ccccc4)sc3n2)CC1 | inactive |
| CCOC(=O)c1c(NC(=O)/C(C#N)=C/c2ccccc2)sc2c1CCC2 | inactive |
| COc1ccc2c(c1)c(=O)c(C(=O)c1ccccc1)cn2CC(=O)Nc1ccc2c(c1)OCCO2 | inactive |
| COc1cccc(CNCCSc2nnnn2C)c1OCc1ccccc1Cl | inactive |
| CCc1ccc(C(CNc2nc(C(F)(F)F)nc3ccccc23)N(C)C)cc1 (centres undefined) | 20 µM (active) |
| CCc1ccc(OCCCn2c(CCCNC(=O)C3CCCCC3)nc3ccccc32)cc1 | inactive |
| CN(C)C1=NC[C@H](Cc2ccccc2)N1CCc1ccc(F)cc1 | inactive |
| COc1cc(-c2cc3n(C)c(C)c(CCC(=O)Nc4ccc(F)cc4)c(=O)n3n2)cc(OC)c1OC | inactive |
| CC(C)(C)OC(=O)C[C@@H]1C/C=C\C[C@@H](CC(=O)N[C@H](CO)Cc2ccccc2)C(=O)NC[C@@H](c2ccccc2)OC1=O | inactive |

| SMILES | Potency |
| --- | --- |
| CCOc1ccccc1NC(=O)c1ccc2c(c1)CCN2S(=O)(=O)c1ccc(C)cc1 | inactive |
| O=c1cc2nc(-c3ccccc3)nc(SCCOc3ccc(Cl)cc3)n2[nH]1 | inactive |
| O=C(CC(O)(C(F)(F)F)C(F)(F)F)Nc1ccc(Cl)c(Cl)c1 | 10 µM (active) |
| CCOC(=O)CSc1nc2c(c(=O)n(Cc3ccccc3Cl)c(=O)n2C)n1C | inactive |
| O=C(CCl)Nc1cccc(CP(=O)(c2ccccc2)c2ccccc2)c1 | 15.8 µM (active) |
| Cc1cccc(-n2ncc(C(=O)N3CCC(C)CC3)c2C2CCN(C(=O)OC(C)(C)C)CC2)c1 | inactive |
| O=C(Oc1ccc(-c2nc(-c3ccccn3)no2)cc1)c1ccccc1 | 5.01 µM (active) |
| CCOC(=O)c1c(NC(=O)c2cc(-c3ccc(Cl)cc3)on2)sc2c1CCCC2 | inactive |
| CSc1ccccc1-c1nnc(NC(=O)c2ccc3c(c2)OCCO3)o1 | inactive |
| COc1ccc(CNC(=O)c2cc3c(=O)[nH]c4ccc(C)cc4c3s2)c(OC)c1 | inactive |
| CCCOc1ccc(N2CC(C(=O)Nc3ccccn3)CC2=O)cc1 (centres undefined) | inactive |
| COc1ccc(C2CC(c3cccc(OC)c3)=NN2c2ccc(S(N)(=O)=O)cc2)cc1 (centres undefined) | inactive |
| COc1ccc(CCN2C(=O)c3[nH]nc(-c4ccccc4O)c3C2c2ccc(C)cc2)cc1OC (centres undefined) | inactive |
| CCOC(=O)c1cnc2sccn2c1=O | inactive |
| CSc1nc(-c2ccccc2)nc(C(Cl)Cl)n1 | 5.01 µM (active) |
| Cc1cccc(NC(=O)Cn2c(=O)n(CCC(C)C)c(=O)c3cccnc32)c1 | inactive |
| COc1cc(SC#N)ccc1N=Cc1c(C)[nH]n(-c2ccc(C)cc2)c1=O | 12.6 µM (active) |
| CN(C)C1=C2C=CC=CC2/C(=C2/C=Cc3ccccc32)C=C1 (centres undefined) | inactive |
| Cc1ccc2c(=O)cc(C(=O)Nc3sc4c(c3C(=O)NCc3cccnc3)CCCC4)oc2c1 | inactive |
| COc1cc(NC(=O)c2[nH]cnc2C(N)=O)cc(C(=O)Nc2cccc(C(F)(F)F)c2)c1 | 7.08 µM (active) |
| CC(C)CC[n+]1ccn(C2=C([O-])c3ccccc3C(=O)/C2=N\S(=O)(=O)c2ccccc2)c1 | 5.62 µM (active) |
| COc1cc(OC)c2c(c1C(CCN1CCCCC1)c1ccc(N(C)C)cc1)OC(=O)CC2c1ccc(N(C)C)cc1 (centres undefined) | inactive |
| Cc1cccc(NC(=O)c2nc(S(=O)(=O)Cc3ccccc3)ncc2Cl)c1 | 11.2 µM (active) |
| O=C(O)c1ccc(Nc2nc(-c3ccccc3)c3cc(Br)ccc3n2)cc1 | inactive |
